Sampled rows, rich in hits. Any-hit rate of the full collection: about 12%.
L3MBTL1 inh: blocks human L3MBTL1; Q9Y468; AlphaScreen L3MBTL1–H3K9me1 peptide binding; Potency, µM (doses to about 57.1 µM), for the others: at the top dose activity, negative = inhibition, usual class: inhibitors; 0.66% of 230,000 active; further: on the % scale 0 is the no-effect control and ±100 the full control effect; nearly all actives have a fitted effect of over 60% in size
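L3MBTL1 (50 nM) pre-complexed 30 min with biotinylated H3(1-15)K9me1 peptide (75 nM), then compounds added for 30 min at room temperature; AlphaScreen streptavidin donor/nickel chelate acceptor beads (10 ug/mL final) read after 30 min dark incubation.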
G9a inh: G9a (human) methyltransferase inhibition. G9a H3K9 monomethylation, AlphaScreen, 2 h. Potency, µM (titrated, usually from 102 µM), without a hit: top-dose activity, negative = inhibition, actives largely listed as inhibitors. 8.8% of 350,000 active; further: on the % scale 0 is the no-effect control and ±100 the full control effect; nearly all actives have a fitted effect of over 75% in size
Target sequence (Q96KQ7 913-1193 limits assumed): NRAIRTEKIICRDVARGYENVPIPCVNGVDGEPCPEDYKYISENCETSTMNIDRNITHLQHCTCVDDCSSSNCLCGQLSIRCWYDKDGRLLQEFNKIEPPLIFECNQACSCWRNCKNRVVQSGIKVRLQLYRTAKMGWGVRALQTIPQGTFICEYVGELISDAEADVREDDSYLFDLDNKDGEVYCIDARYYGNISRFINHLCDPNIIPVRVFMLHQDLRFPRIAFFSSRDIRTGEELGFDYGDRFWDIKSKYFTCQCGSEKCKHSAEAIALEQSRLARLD
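Signal arises when biotinylated H3K9 peptide, once monomethylated, bridges streptavidin donor and antibody-captured acceptor beads. Enzyme at 20 nM was preincubated 15 min with test compounds; peptide 500 nM and SAM 20 uM then reacted for 2 h.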
BAZ2B inh: BAZ2B (human) inhibition; Q9UIF8; AlphaScreen BAZ2B-H3K14Ac peptide displacement; Potency, µM (highest dose often 114 µM), for inactives: top-dose activity change, negative = inhibition, hits mostly inhibitors; 4.4% of 360,000 active; further: on the % scale 0 is the no-effect control and ±100 the full control effect; nearly all actives have a fitted effect of over 60% in size
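Multi-concentration screen (max 110 uM) measuring displacement of acetylated histone H3 peptide from BAZ2B by AlphaScreen, using 50 nM protein, 50 nM peptide and 10 ug/mL streptavidin donor plus Ni-chelate acceptor beads.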
JMJD2A Tudor inh: blocks the human JMJD2A Tudor domain | O75164 | AlphaScreen JMJD2A-Tudor / H3K4me3 peptide binding | Potency, µM (series often up to 114 µM), inactives show at the top dose activity change, negative = inhibition, hits mostly inhibitors | 4.4% of 390,000 active; further: on the % scale 0 is the no-effect control and ±100 the full control effect; nearly all actives have a fitted effect of over 50% in size
Sfp PPTase inh: Sfp phosphopantetheinyl transferase inhibition; Biochemical Sfp PPTase activity, qHTS; AID 1490; Potency, µM, for the others: largest response in the series, negative = inhibition, actives largely listed as inhibitors; 3.5% of 310,000 active; Q9F4F7;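 further: the enzyme is Sfp with the accession as filed and its product quenches rhodamine fluorescence; 0% = enzyme reaction without inhibitor and -100% = no enzyme wells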
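After 15 min at room temperature with compound, 15 nM Sfp received 5 uM rhodamine-CoA plus 12.5 uM BHQ-2-ybbR (50 mM Hepes pH 7.6, 10 mM MgCl2). Rate came from the fluorescence difference over 30 min, ex 525/em 598 nm.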
HP1b chromo inh: HP1-beta chromodomain-methylated histone interaction inhibition; P83916; AlphaScreen HP1-beta / biotin-H3K9me3 peptide binding; Potency, µM (doses to about 114 µM), for inactives: top-dose activity change, negative = inhibition, usual class: inhibitors; 0.56% of 390,000 active; further: nearly all actives have a fitted effect of over 70% in size
Target sequence (P83916 whole entry, looked up): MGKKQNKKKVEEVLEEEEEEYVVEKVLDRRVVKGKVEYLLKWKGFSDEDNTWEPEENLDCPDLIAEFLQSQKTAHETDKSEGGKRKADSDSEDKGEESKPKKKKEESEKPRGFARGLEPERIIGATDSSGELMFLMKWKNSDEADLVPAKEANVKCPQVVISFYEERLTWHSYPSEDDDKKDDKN
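Compound inhibition of the preformed complex between 50 nM HP1-beta and 50 nM biotinylated H3K9me3 peptide was read by AlphaScreen. Buffer was PBS pH 7.4 with 0.01% Tween-20. Incubations ran 30 min at room temperature, with 10 ug/mL donor/acceptor beads.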
Numbers without * were called inactive; ? = inconclusive; · = no result given; [ ] = dose if it differs, or a comment. The call rests on the fitted dose curve; in most records, active means well fitted curve in the direction sought with a large enough effect; inconclusive means small, poorly fitted or top-dose-only effect, or another doubt; inactive means no such curve, though single readings can be large; an effect the other way counts as inactive or inconclusive. Potency means the concentration at half of the fitted maximal effect.

SMILES | L3MBTL1 inh | G9a inh | BAZ2B inh | JMJD2A Tudor inh | Sfp PPTase inh | HP1b chromo inh
CCc1cccc(C)c1NC(=O)c1cc(S(=O)(=O)NCc2ccccc2Cl)ccc1F | · | 5.4%[59 µM] | 1.7% | ? | · | -6.3%
CN1CCN(C(=O)CNC(=O)C23CC4CC(CC(C4)C2)C3)CC1 | 9.7% | · | · | -8.8% | · | 41.4%
COc1cccc(NC2=NCC(=O)N2Cc2cccs2)c1 | -3.5% | 50.1µM* | -11.6% | -21.2% | -8.7% | 32.3%
COc1cc(/C=C2\SC(=S)N(NC(=O)c3cccc(O)c3)C2=O)ccc1O | · | 35.5µM* | 35.5µM* | ? | -12.9% | 44.7µM*
NNc1nc(Nc2ccc([N+](=O)[O-])cc2)nc(N2CCCCCC2)n1 | -18.6% | · | 28.2µM* | 56.2µM* | 11.9% | 108.8%
O=C(CCN1CCOCC1)Nc1cc(C(=O)Nc2ccc(Cl)cc2)ccc1N1CC2CC(C1)c1cccc(=O)n1C2 (stereo unspecified) | · | 7.6% | -23.9% | -21.1% | 3.5% | 8.9%
O=C(OC(C(=O)NCc1ccc2c(c1)OCO2)c1ccncc1)c1ccc(Cl)nc1 (stereo unspecified) | -4.4% | -0.8% | -17.8% | -5.6% | 16.2% | 36.5%
CC(=O)Nc1ccc(S(=O)(=O)Nc2cccc(-n3cnnn3)c2)cc1 | · | -6.7% | -13.3% | -11.7% | 16.7% | 30.0%
CCCCCOC(=O)C1[C@H]2C(=O)N(Cc3cccs3)C[C@]23C=C[C@H]1O3 (stereo partly specified) | 10.2% | 9.9%[59 µM] | -2.3% | -17.9% | 8.4% | 25.5%
COc1ccc(Br)cc1CN1CCN(Cc2c[nH]c3ccccc23)CC1 | · | 8.91µM* | 14.1µM* | 2.82µM* | ? | ?
Cc1ccc(C(=O)COC(=O)CN2C(=O)C3C4CCC(C4)C3C2=O)cc1[N+](=O)[O-] (stereo unspecified) | 3.1% | 44.7µM* | 1.8% | -24.1% | 6.2% | 1.0%
O=c1c2sc3ccccc3c2n(Cc2cccc(C(F)(F)F)c2)c(=O)n1Cc1ccco1 | · | -2.2%[59 µM] | -14.5% | -23.2% | · | 11.6%
CCNC(=S)Nc1ccc(S(=O)(=O)Nc2cc(C)nc(C)n2)cc1 | -1.8% | -48.6% | -6.3% | -6.2% | -14.3% | 28.5%
CN(C)c1ccc(CNC(=O)c2ccc3c(c2)N(C)C(=O)C2CCCCN32)cc1 (stereo unspecified) | · | 17.8µM* | 44.7µM* | 44.7µM* | · | -2.2%[57 µM]
CC(=O)OC1OCCOC1NC(=S)NCc1ccco1 (stereo unspecified) | 4.1% | · | -1.7% | ? | 22.4µM* | -2.5%
COc1ccc([N+](=O)[O-])cc1NCc1ccccc1C | 20.2% | ? | -0.6% | 31.6µM* | -16.7% | 75.3%
CC(=O)Oc1ccc(N2C(=O)[C@@H]3[C@H](C2=O)[C@H]2c4ccccc4C=NN2[C@@H]3C(C)=O)cc1 | -5.0% | ? | -3.9% | -7.6% | 12.3% | 23.5%
CC(=O)Nc1ccc2c(c1)C(=O)c1ccc(Cl)cc1-2 | · | · | · | -13.0% | · | 20.6%
Cc1cc(C(=O)NCc2ccc(S(N)(=O)=O)cc2)c(C)o1 | · | -3.0%[59 µM] | ? | -17.2% | 3.0% | -6.5%
CCCCC#CC1C=CC(Oc2ccc(C(=O)OC)cc2)C(COC(=O)OCC)O1 (stereo unspecified) | · | · | · | · | 7.3% | ·
CNCCCOc1cccc(OC(C)C)c1 | · | 12.6µM* | 50.1µM* | 1.58µM* | -16.3% | ?
CC(=O)OC1OCCOC1NC(=S)Nc1cccc(C(F)(F)F)c1 (stereo unspecified) | 0.9% | 2.7% | 2.7% | 3.5% | -22.8% | 48.7%
O=S(=O)(c1ccc2nc(COc3ccccc3)[nH]c2c1)N1CCOCC1 | 0.6% | 50.1µM* | ? | -23.3% | 10.5% | 47.5%
Cc1ccc(C(C)C)c(OCC(=O)Nc2ccc(N3CCOCC3)cc2N2CCOCC2)c1 | -10.2% | 25.1µM* | 0.1% | -15.9% | · | 18.5%
Cc1ccc2oc(C(=O)NCC(c3ccco3)N(C)C)c(C)c2c1 (stereo unspecified) | · | -4.2% | -21.9%[57.1 µM] | -7.2% | 1.4% | 32.6%
O=C(NCCCn1ccnc1)C(=O)NCC(c1ccco1)N1CCN(c2ccccc2)CC1 (stereo unspecified) | -21.2% | -6.0% | 56.2µM* | -6.6%[11.4 µM] | 12.3% | 39.4%
COc1ccc2oc(=O)c(-c3csc(Nc4cccc(O)c4)n3)cc2c1 | 25.3% | 3.4%[59 µM] | 0.9% | 7.9% | ? | 39.8%
CC1CCN(C(=O)CSc2nnc(-c3cc4ccccc4cc3O)n2Cc2ccco2)CC1 | -9.6% | ? | -33.2% | -35.6% | 28.2µM* | 0.7%
O=C(c1ccc([N+](=O)[O-])cc1[N+](=O)[O-])n1cnc2ccccc21 | 4.1% | ? | -4.1% | -21.8% | 79.4µM* | 26.7%
COc1ccc(N2CCN(c3nc(Cl)nc(N4CCOCC4)n3)CC2)cc1 | ? | 7.94µM* | -6.8% | ? | -9.4% | -25.8%
